Screening results (PubChem BioAssay)
FBA Mtb inh – inhibits M. tuberculosis FBA enzyme; P9WQA3; purified M. tuberculosis FBA, fluorescence read-out; inhibition, % at 1 µM; 360,000 compounds, 2.3% hits; in the data active = inhibition above about 27%;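 note: 0% = vehicle and 100% = reference inhibitor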
GDH-TPI counter – counter-screen for M. tuberculosis FBA inhibitors: GDH-TPI coupled enzymes; inhibition, % at 4.8 µM; GDH-TPI coupled enzyme counterscreen, NADH absorbance; 360,000 compounds, 1.2% hits; in the data active = inhibition above about 30%;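 note: 0% = DMSO wells and 100% = wells lacking the enzyme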
Anthrax LF inh2 – blocks Bacillus anthracis lethal factor protease; P15917; multiplex microsphere protease cleavage assay, LF; inhibition, % at 10 µM; 360,000 compounds, 0.12% hits; AID 588501; note: plate controls were buffer without enzyme for full effect and enzyme alone for no effect
Target sequence (P15917 whole entry, looked up): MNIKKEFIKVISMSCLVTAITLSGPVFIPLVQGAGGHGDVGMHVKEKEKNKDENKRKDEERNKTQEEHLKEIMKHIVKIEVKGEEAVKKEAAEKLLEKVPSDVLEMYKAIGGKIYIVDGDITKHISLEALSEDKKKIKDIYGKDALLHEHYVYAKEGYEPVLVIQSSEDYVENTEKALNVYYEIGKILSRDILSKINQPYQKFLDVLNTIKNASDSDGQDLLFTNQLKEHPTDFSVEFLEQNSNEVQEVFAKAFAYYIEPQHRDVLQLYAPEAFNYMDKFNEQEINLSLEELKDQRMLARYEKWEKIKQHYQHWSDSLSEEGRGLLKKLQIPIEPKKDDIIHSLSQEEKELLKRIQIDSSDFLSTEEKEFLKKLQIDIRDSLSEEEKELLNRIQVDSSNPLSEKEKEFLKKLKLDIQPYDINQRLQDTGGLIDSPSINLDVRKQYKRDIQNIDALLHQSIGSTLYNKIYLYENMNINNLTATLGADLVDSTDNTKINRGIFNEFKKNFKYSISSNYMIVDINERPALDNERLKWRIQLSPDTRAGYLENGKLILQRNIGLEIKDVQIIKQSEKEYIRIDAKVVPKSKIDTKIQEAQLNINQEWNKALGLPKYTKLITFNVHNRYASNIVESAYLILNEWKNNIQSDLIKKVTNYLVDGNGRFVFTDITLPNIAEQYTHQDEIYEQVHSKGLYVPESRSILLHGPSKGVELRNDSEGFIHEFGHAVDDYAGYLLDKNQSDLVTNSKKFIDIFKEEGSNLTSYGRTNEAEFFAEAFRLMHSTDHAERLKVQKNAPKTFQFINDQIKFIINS
Autofluor counter – compound fluorescence in toxin protease inhibitor counterscreen; compound autofluorescence counterscreen, microsphere flow cytometry; active compounds read high; fluorescence intensity (test concentration not listed); 360,000 compounds, 3.1% hits; in the data active = fluorescence intensity above about 16000; inconclusive = no clear call, values can overlap the other calls
BoNT F protease – inhibitors of Botulinum neurotoxin F light chain protease | Multiplex microsphere protease cleavage assay, flow cytometry | 360,000 compounds, 0.22% hits | inhibition, % at 10 µM; in the data active = inhibition above about 35%, passing the limit was not always enough; inconclusive = no clear call, values can overlap the other calls; note: plate controls were buffer without enzyme for full effect and enzyme alone for no effect
BoNT-A LC inh2 – BoNT A light chain protease inhibition; 360,000 compounds, 0.17% hits; AID 588499; inhibition, % at 10 µM; multiplex microsphere protease substrate cleavage, flow cytometry; note: plate controls were buffer without enzyme for full effect and enzyme alone for no effect
Active calls of the source: *; ? = inconclusive; . = not tested or not shown; + = active, no number. A selection: hits, their analogues and other compounds. The true share with any hit is near 6.6%. Cut-off read from the data, not from the text of the source, unless noted: active = inhibition above about 30%; inconclusive = no clear call, values can overlap the other calls; inactive = below that.

SMILES | FBA Mtb inh | GDH-TPI counter | Anthrax LF inh2 | Autofluor counter | BoNT F protease | BoNT-A LC inh2
CC(NC(=O)NCc1cccnc1)(C(F)(F)F)C(F)(F)F | 2 | 1 | -10 | 3141 | 12 | 0
c1ccc(CSc2nncn2-c2ccccn2)cc1 | 1 | 2 | -1 | 22351* | -2 | 1
CCOc1ccc(NC(=O)CSc2nnc(C3CC3)n2N)cc1 | -1 | 2 | 0 | 23438* | 2 | 0
Cc1ccc(NC(=O)COC(=O)c2c(-c3ccccc3)noc2C)c(C)c1 | 1 | 0 | 3 | 3874 | -4 | 0
O=C(CN1CCCCC1)N/N=C/c1ccc(Cl)cc1 | 0 | -3 | . | . | . | .
Cc1cc(=O)oc2ccc(OC(C)C(=O)O)cc12 (stereo unspecified) | 15 | -1 | 0 | 3006 | -7 | 0
COc1cc(/C=N/N=C(\N)c2nonc2N)ccc1O | -4 | 18 | -8 | 4994 | -2 | 0
O=C(NNC(=O)C1COc2ccccc2O1)c1ccccc1 (stereo unspecified) | 3 | 5 | -2 | 22774* | -4 | 1
O=C(NCc1ccccn1)c1ccc(Cl)cc1Cl | -1 | -4 | -3 | 18047* | 8 | 7
COc1ccc2c(C)c(CCC(=O)NC3CC3)c(=O)oc2c1 | 173* | 25 | -4 | 5274 | -7 | 0
Cc1ccc(S(=O)(=O)N2CCC(C(=O)N[C@H](C(=O)NCC3CCCO3)C(C)C)CC2)cc1 (stereo partly specified) | 2 | -12 | -2 | 20985* | -1 | -1
O=C(OCc1nc2ccccc2s1)c1ccc(Br)s1 | -3 | -9 | 2 | 23134* | -3 | -1
C/C=C(/C)C(=O)O[C@@H]1c2c(ccc3ccc(=O)oc23)O[C@@H]1C(C)(C)OC(=O)/C(C)=C\C | 11 | 7 | 3 | 4069 | 0 | -1
CCOc1ccccc1C(=O)N/N=C/c1coc2ccc(Cl)cc2c1=O | 2 | 1 | -4 | 6867 | -4 | -5
CC(=O)Nc1ccc(NC(=O)c2cc(-n3cnnc3)ccc2Cl)cc1 | 2 | 3 | 1 | 3896 | -2 | 0
O=C(c1sc2ccccc2c1Cl)N1CCC2(CC1)OCCO2 | -2 | 6 | -3 | 21877* | -6 | ?
OCCN1CCN(c2ncnc3c2ncn3[C@H]2CN(Cc3ccc(F)cc3)C[C@@H](CO)O2)CC1 | 3 | 7 | -7 | 2925 | 7 | 0
O=C(O)CCc1ccc(-c2cccs2)n1-c1ccc(C(=O)O)cc1 | 6 | 3 | -7 | 5859 | -6 | 1
COc1cccc(NC(=O)CCNS(=O)(=O)c2cccc3nonc23)c1 | 1 | 3 | -2 | 5288 | 1 | -2
Cc1cc(C)n(-c2nc(N(c3ccccc3)c3ccccc3)nc(-n3nc(C)cc3C)n2)n1 | 1 | 6 | -2 | 17611* | -5 | -7
CCOC(=O)c1c(C)c(C(=O)NCCCN2CCCC2=O)c(C)n1CC | -1 | 2 | 0 | 22714* | 0 | 2
CC(Oc1ccc2cc(-c3ccccc3)c(=O)oc2c1)C(=O)NCC1CCC(C(=O)O)CC1 (stereo unspecified) | + | 36* | -1 | 4166 | -20 | -1
Cc1ccc([C@H]2C[C@H](O)[C@@H](n3cc(-c4ccc(F)cc4)nn3)CN2CC2CCCCC2)cc1 | 1 | 7 | -1 | 3134 | -5 | -1
O=C(NN1CCOCC1)NC12CC3CC(CC(C3)C1)C2 | 4 | -1 | 5 | 5833 | 1 | 0
Cc1[nH]n(-c2ccccc2)c(=O)c1/C=N/NC(=O)c1ccc(O)cc1O | 16 | 36* | -8 | 3370 | -2 | 0
SMILES | FBA Mtb inh | GDH-TPI counter | Anthrax LF inh2 | Autofluor counter | BoNT F protease | BoNT-A LC inh2
O=C(/C=C/c1ccc([N+](=O)[O-])cc1)Nc1cccc(S(=O)(=O)NC2=NCCCCC2)c1 | 3 | 41* | 1 | 3062 | -2 | 0
CCOC(=O)c1ccccc1NC(=O)CSc1nnc(Cc2cccn2C)n1-c1ccc(F)cc1 | 1 | 7 | -6 | 23284* | 0 | 1
CN(C)c1ccc(C(=O)C(O)c2ccccc2Cl)cc1 (stereo unspecified) | 2 | 46* | -12 | 3001 | -6 | -1
O=C(Nc1ccc(S(=O)(=O)Nc2ncccn2)cc1)C1CC(=O)N(c2ccc(Cl)cc2)C1 (stereo unspecified) | 2 | 4 | 7 | 3508 | 16 | 0
O=C(NC1CCCCC1)c1ccc(-c2ccccc2)cc1 | 2 | 5 | -2 | 6720 | -14 | -1
Oc1c(C(Nc2cccc(C(F)(F)F)c2)c2ccncc2)ccc2cccnc12 (stereo unspecified) | -3 | 18 | -7 | 3346 | -5 | -1
O=C(C[n+]1cc(Br)cc2ccccc21)c1ccc(Br)cc1 | 2 | 3 | 45* | 6312 | -1 | 120*
O=C(Cc1cccs1)N1CCN(c2ccc(F)cc2)CC1 | -2 | 7 | 1 | 2418 | -8 | -1
Cc1nn(-c2ccccc2)c2sc(C(=O)NNC(=O)COc3cccc4ccccc34)cc12 | 1 | 10 | 12 | 6157 | -3 | 0
CCc1ccc2nc3c(c(C(=O)O)c2c1)CCC3 | 3 | -4 | -2 | 22313* | 3 | 2
CC(C)NC(=O)NC(=O)COC(=O)Cc1ccsc1 | 2 | -7 | -2 | 3194 | -5 | -1
O=C(c1cccc(C(F)(F)F)c1)C1CCCN(Cc2cccn2-c2ccccn2)C1 (stereo unspecified) | 0 | -3 | -7 | 4405 | -8 | -2
O=C1c2c(O)cc(O)cc2O[C@@]12c1c(cc(O)c3c1O[C@H](c1ccc(O)cc1)[C@@H](O)C3)O[C@@H]2c1ccc(O)cc1 | 6 | 36* | -8 | 3818 | -2 | 0
O=C(COC(=O)COc1ccc2ccccc2c1)NCC(F)(F)F | 4 | 4 | -6 | 4574 | 37* | 4
CCCn1c(NCc2ccco2)nc2c1c(=O)n(C)c(=O)n2C | 3 | -6 | -2 | 2495 | -10 | 0
C(=C\c1ccco1)/C=N/n1cnnc1 | -8 | 51* | 0 | 3337 | 0 | 1
Cc1cn2c(N)c(/C=C3\C=Nc4ccccc43)c(=O)nc2s1 | -11 | 0 | -5 | 3522 | ? | ?
C/C(=N\Nc1cc(-c2ccccc2)nc(-c2ccc(Br)cc2)n1)c1cccc(N)c1 | 0 | 18 | -5 | 17624* | -13 | -6
COc1ccc(C(=O)N/N=C\c2ccc(OC)c(COc3ccccc3Br)c2)c(OC)c1 | 8 | 35* | -2 | ? | 2 | 0
CCOc1ccc(NC(=O)CC2C(=O)N(c3ccccc3)C(=S)N2Cc2ccccn2)cc1 (stereo unspecified) | 2 | 6 | -2 | 9610 | -5 | -1
CCOC(=O)CSc1nc(C)c2ccccc2n1 | 0 | 4 | -1 | 3378 | -1 | 0
CC(C)(C)c1ccc(Oc2ccc(NC(=O)c3ccccc3C(=O)O)cn2)cc1 | 5 | -17 | ? | 3836 | 48* | -4
c1ccc(COc2cccc(-c3cc4nc(NCCCn5ccnc5)ccn4n3)c2)cc1 | 6 | 1 | 0 | 3963 | -9 | -1
CN(Cc1ccc(C(C)(C)C)cc1)C(=O)C1CCN(C(=O)Nc2ccccc2)CC1 | 0 | -14 | -4 | ? | -4 | -2
Cc1cc(NCC2CCCO2)n2c(nc3ccccc32)c1C#N (stereo unspecified) | + | 8 | -2 | 3347 | 6 | 1
COc1cc(/C=N\Nc2nc(-c3ccc(C)cc3)c(NC(C)=O)s2)ccc1O | 2 | 13 | -7 | 6243 | 2 | 0
